Consider 67 compounds from PubChem BioAssay AID431 (Sanford-Burnham Center for Chemical Genomics, 2006).

In all, about 63,000 compounds went through this assay and about 1,100 (1.7%) were called active. This is one part of a sample in which actives are shown more often than they occur. Potency and affinity values are given separately. Values without a mark were called inactive.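 Rule for the calls: active = compounds whose percent cytotoxicity in the single-dose primary screen, scaled between solvent and toxic-drug controls, exceeds 50; inactive = the rest.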

A short description of this assay: viability loss of HPDE-C7K cells – cell-based, fluorescence, HTS, primary screen (AID 431).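 Note: 0% = DMSO solvent wells and 100% = doxorubicin-treated wells.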 The conditions noted are these: HPDE-C7K KRASV12 cells, Alamar Blue viability, 48 h; at 10 µM; hits give high values.
Take `NC1=NC(c2ccc(Cl)cc2)n2c(nc3ccccc32)N1` (configuration not stated): the cytotoxicity was -23.5%.

For `Cc1nc(N)c(C#N)c(-c2ccccc2)c1C`, the cytotoxicity is 18.7%.

On to `Cc1cc(Br)c(S(=O)(=O)NCCN2CCOCC2)cc1C`, for which the cytotoxicity was 8.4%.

Take `CN1CCN(C2=Nc3ccccc3Oc3ccc(Cl)cc32)CC1`: the cytotoxicity was -3.2%.

With `CCC1CCCCN1c1nc(-c2ccncc2)nc2ccccc12` (configuration not stated), the cytotoxicity is -15.6%.

For `O=C(NC1CCCCC1)c1ccc(S(=O)(=O)NCc2ccco2)cc1`, the cytotoxicity was -0.5%.

As for `Cn1c(=O)n(C)c2cc(NC(=O)CSc3nnc(-c4ccccc4O)n3-c3ccccc3)ccc21`, the cytotoxicity is 12.8%.

`CCCN(CCC)S(=O)(=O)c1ccc(C(=O)Nc2nnc(CSC)o2)cc1`: the cytotoxicity is 2.7%.

For `COc1ccc(C2CC(=O)C3=C(C2)NC(C)=C(C#N)C3c2ccc(N(C)C)cc2)cc1` (configuration not stated), the cytotoxicity was -3.8%.

Regarding `Cc1ccc(Nc2nc(N3CCOCC3)c3ccccc3n2)cc1`, the cytotoxicity was 28.7%.

Take `O=C(Nc1nc2c(s1)C(=O)CCC2)c1ccccc1`: the cytotoxicity was -6.7%.

As to `O=C(c1ccccc1)c1ccc(OCC(O)CN2CCOCC2)cc1` (configuration not stated), the cytotoxicity was 10.8%.

Take `O=C(CCN1CCCC1Cc1ccccc1)c1ccc2c(c1)OCCO2` (configuration not stated): the cytotoxicity was -15.3%.

On to `CC(=O)c1cccc(NC(=O)CC2SC(N3CCCCC3)=NC2=O)c1` (configuration not stated), for which the cytotoxicity is -7.4%.

Turning to `COCCNC(=O)CSc1nc(-c2ccc(OC)c(OC)c2)cc(C(F)(F)F)n1`, the cytotoxicity is -8.7%.

In the case of `O=C(Nc1ccc(OC(=O)c2ccco2)cc1)c1ccco1`, the cytotoxicity was -0.1%.

In the case of `COc1ccc(-c2nc(CS(=O)CC(=O)NCc3ccco3)c(C)o2)cc1OC` (configuration not stated), the cytotoxicity was 1.1%.

Take `CC(=O)Nc1ccc(NC(=O)Oc2ccccc2)cc1`: the cytotoxicity is -2.5%.

As for `CC1Cn2c(nnc2-c2cccc(Cl)c2)S1` (configuration not stated), the cytotoxicity is 3.6%.

On to `O=c1c2ccccc2nc(SCc2ccccc2)n1Cc1ccco1`, for which the cytotoxicity was -7%.

Turning to `Cc1nc(NC(=O)CSc2ccccc2N)sc1C`, the cytotoxicity is 3%.

For `COCCOC(=O)c1[nH]c2c(c1C)C(=O)CC(c1cc(OC)ccc1OC)C2` (configuration not stated), the cytotoxicity is -6.8%.

Consider `CCOC(=O)Cn1cnc2c(nnn2Cc2ccc(Cl)cc2)c1=O`, for which the cytotoxicity is -1%.

Regarding `Cc1ccc(/C(O)=C2\C(=O)C(=O)N(c3cc(C)on3)C2c2cccc(Br)c2)cc1` (configuration not stated), the cytotoxicity is 48.2%.

Take `CCOc1ccc(NS(=O)(=O)c2ccc(NS(C)(=O)=O)cc2)cc1`: the cytotoxicity was -17%.

Take `COc1ccc(OC)c2[nH]c(=O)c(CCNC(=O)CC(C)C)cc12`: the cytotoxicity was -6.6%.

With `COc1ccc(N2C(=O)C3CCCN3C2c2ccccc2OC)cc1` (configuration not stated), the cytotoxicity was -10%.

Turning to `CCCCNC(=O)c1ccccc1C(=O)NCCCC`, the cytotoxicity is -2.3%.

Take `Cc1nn(C)cc1/C=N/O`: the cytotoxicity is -2%.

As for `COc1ccc(C2=CC(c3ccc(C)cc3)n3nnnc3N2)cc1` (configuration not stated), the cytotoxicity is -4.4%.

For `c1ccc(C2=Nn3c(nnc3-c3n[nH]c4c3CCC4)SC2)cc1`, the cytotoxicity was 10.4%.

Take `CCOC(=O)c1cc2c(c(CSc3nc4ccccc4c(=O)n3Cc3ccco3)c1)OCOC2`: the cytotoxicity was 62.1% (active).

As for `CCC(c1nnnn1C1CCCCC1)N1CCN(C2CCCC2)CC1` (configuration not stated), the cytotoxicity was 3.5%.

Take `CCC(c1nnnn1C1CCCC1)N(Cc1cccs1)Cc1cc2cc(C)ccc2[nH]c1=O` (configuration not stated): the cytotoxicity is 68.3% (active).

In the case of `O=C1CC(c2ccco2)CC(O)=C1C=Nc1cc(Cl)ccc1O` (configuration not stated), the cytotoxicity was 75.8% (active).

Regarding `N#Cc1nc(Cc2cccc3ccccc23)oc1NCc1ccco1`, the cytotoxicity was 63.1% (active).

`CCn1c(SCC(=O)Nc2nc(-c3ccccc3)cs2)nnc1-c1ccccc1`: the cytotoxicity was 23.1%.

Consider `CCCCn1c(SCN2C(=O)c3ccccc3C2=O)nc2cc(S(N)(=O)=O)ccc21`, for which the cytotoxicity was -14.9%.

As to `Cn1c(=O)c2c(nc(CN3CCN(c4ccc(F)cc4)CC3)n2CCN2CCOCC2)n(C)c1=O`, the cytotoxicity is -4.6%.

For the compound `O=C(CN1CCN(c2ccccc2F)CC1)Nc1ccccc1F`, the cytotoxicity is -7%.

Consider `COc1cccc(N2CCN(C(=O)CCn3c(=S)[nH]c4cc5c(cc4c3=O)OCO5)CC2)c1`, for which the cytotoxicity was -4.3%.

Turning to `CC(C)(C)OC(=O)NCCc1nnc(SCC(=O)c2ccc(Cl)cc2)o1`, the cytotoxicity was 3.8%.

With `CCOC(=O)c1c(C)n(CC(O)c2ccccc2)c2ccc(O)cc12` (configuration not stated), the cytotoxicity was -7.5%.

With `c1ccc2oc(SCc3nc4ccccc4s3)nc2c1`, the cytotoxicity is 1.9%.

With `c1coc(-c2nc3ccccc3nc2-c2ccco2)c1`, the cytotoxicity was -6.2%.

In the case of `CCOC(=O)C1=C(N)Oc2cc(C)oc(=O)c2C1c1cccnc1` (configuration not stated), the cytotoxicity was 4.4%.

With `CCCCOC(=O)c1ccc(NC(C)=O)cc1`, the cytotoxicity is -20.2%.

On to `Cc1ccc(S(=O)(=O)C(C#N)c2nc3ccccc3nc2N2CCCCC2)cc1` (configuration not stated), for which the cytotoxicity was 0.6%.

Take `c1ccc(-n2nnnc2Sc2n[nH]c(-c3ccncc3)n2)cc1`: the cytotoxicity was -8.6%.

As for `COC(=O)c1c(NC(=O)c2cccs2)sc2c1CCC(C)C2` (configuration not stated), the cytotoxicity was 5.5%.

With `Cc1[nH]c2ccccc2c1NC(=O)CN1CCN(c2cccc(C(F)(F)F)c2)CC1`, the cytotoxicity was 70% (active).

In the case of `Cc1ccc(-n2c(=O)c(C#N)cc3c(=O)n4ccccc4nc32)cc1`, the cytotoxicity is 69.7% (active).

As to `O=C(O)Cn1cnc2scc(-c3cccs3)c2c1=O`, the cytotoxicity was 6.1%.

As to `Cc1cc(C)c2c(CC(=O)NCc3ccco3)coc2c1`, the cytotoxicity was 5.6%.

With `COc1ccccc1N1CCN(c2nc(N)c(C#N)c(CC#N)c2C#N)CC1`, the cytotoxicity is -4.3%.

As for `COc1ccccc1NC(C)=O`, the cytotoxicity is -2.1%.

As for `COCc1nnc(NC(=O)c2ccc(S(=O)(=O)N(C)c3ccccc3)cc2)o1`, the cytotoxicity was 36.3%.

For `O=C1CC(O)(C(F)(F)F)Oc2c1ccc1ccccc21` (configuration not stated), the cytotoxicity was 88.6% (active).

On to `Cn1c(N2CCN(c3ccccn3)CC2)nc2c1c(=O)n(Cc1ccc(Cl)cc1)c(=O)n2C`, for which the cytotoxicity was 70% (active).

As to `Cc1ccc(C(=O)CSc2nnc(CNc3nc(-c4ccccc4)cs3)n2C)cc1`, the cytotoxicity was 4.1%.

On to `Cn1c(=O)oc2cc(S(=O)(=O)NC3CCCc4ccccc43)ccc21` (configuration not stated), for which the cytotoxicity was -4%.

In the case of `CC(O)C(O)C(O)C(O)C1NCCS1` (configuration not stated), the cytotoxicity was 5.8%.

In the case of `O=C(CSc1nc2ccccc2[nH]1)N1CCCCC1`, the cytotoxicity was 0.6%.

On to `CCOc1ccc(S(=O)(=O)Nc2cc(Cl)ccc2O)cc1`, for which the cytotoxicity is 64.5% (active).

Turning to `Cc1ccc(N2CC(C(=O)N3CCN(C(=O)c4ccco4)CC3)CC2=O)cc1` (configuration not stated), the cytotoxicity was 52.5% (active).

Turning to `CCCCn1nc(NC(=O)c2cccs2)c2cc3cc(OC)ccc3nc21`, the cytotoxicity is 23.2%.

With `O=C(Nc1nc2ccccc2n1CCN1CCCCC1)c1ccco1`, the cytotoxicity is -5%.
